Shown are actives, neighbours in structure and some others; about 3.6% of the full set was active somewhere.
LGR2 inh: Drosophila LGR2 receptor signaling inhibition; HEK293 LGR2, CRE-luciferase, bursicon-stimulated, 4 h; inhibition, % at 9.99 µM; hit rate 0.35% among 380,000; AID 720647;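 active means drop in luminescence signal, shown as inhibition above about 50% in the replicate tests, limit read from the data, passing the limit was not always enough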;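 further: agonist challenge used bursicon conditioned medium at about half maximal strength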
TWEAK Fn14 block: TWEAK-Fn14 signaling inhibition | TWEAK-stimulated Fn14 reporter cells, luciferase luminescence, 8 h | inhibition, % at 10 µM | hit rate 2% among 360,000; in the data active means inhibition above about 50%
EBV LMP1 NFkB: inhibitors of Epstein-Barr LMP1-induced NF-kappaB reporter; LMP1-induced NF-kappaB luciferase reporter cells, luminescence; inhibition, % at 12.5 µM; hit rate 0.69% among 350,000; AID 504558; in the data active means inhibition above about 41%;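 further: 0% = neutral control wells and 100% = reference inhibitor control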
HSF1 inh: HSF1 inhibition | NIH3T3-HGL HSE-luciferase, MG132-induced, luminescence 8 h; stronger effect = lower value | activity change, negative = inhibition, % at 7.5 µM (by protocol) | AID 2098 | hit rate 0.77% among 300,000;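 active means more than half of replicate wells show activity change below -50%, luminescence cut by over half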;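 further: luciferase reports HSF-1 transcriptional activity via heat shock element; 0% = median of DMSO wells and -100% = zero luminescence signal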
HSF1 activator: increases HSF-1 driven luciferase reporter signal; hit rate 1.7% among 300,000; AID 504408; NIH3T3-HGL HSF-1 luciferase reporter, MG132, 8 h; 100% = twice DMSO control signal; activation, % at 9 µM;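 active means mean replicate activation of at least 50% with a set share of replicates each reaching 50%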;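 further: 0% = median of the neutral control wells and 100% = twice that signal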
TROY signal inh: blocks TROY-dependent signaling in reporter cells; inhibition, % at 10 µM; Q293 LMP1-TROYcd NF-kB luciferase reporter, 4 h; hit rate 0.98% among 360,000;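 active means compounds whose plate-normalised and pattern-corrected inhibition of the luciferase reporter signal at the single screening dose is 50% or more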
* marks the source's active call; other numbers are inactive results; ? = inconclusive; / = no result given.

SMILES	LGR2 inh	TWEAK Fn14 block	EBV LMP1 NFkB	HSF1 inh	HSF1 activator	TROY signal inh
CCC(C)NC(=O)c1c(N)n(/N=C/c2ccccn2)c2nc3ccccc3nc12 (stereo unspecified)	9	64*	1	-11	-13	31
COC(=O)c1ccccc1NC(=O)CSc1nnc(C(CO)NC(=O)c2ccccc2)n1C (stereo unspecified)	9	7	-4	-71*	-77	-25
C[C@H]1CN([C@@H](C)CO)C(=O)Cc2cc(NC(=O)CCCCCC(=O)Nc3ccccc3N)ccc2O[C@@H]1CN(C)C(=O)Nc1ccc(C(F)(F)F)cc1	6	/	/	/	/	/
Cc1ccc(-c2cn(S(=O)(=O)c3ccc(C)cc3)nc2N)cc1	/	-1	2	26	70*	-1
CN(C)Cc1c(C(=O)N/N=C/c2ccc(OCc3c(F)cccc3Cl)cc2)nnn1-c1nonc1N	5	9	-12	55	108*	15
CCc1ccc(NC(=O)c2sccc2-n2cccc2)cc1	/	19	-16	15	53*	-81
COc1ccccc1S(=O)(=O)N[C@@H]1CC[C@@H](CCNC(=O)C2CC2)O[C@@H]1CO	-17	/	/	/	/	/
c1ccc2c(c1)Nc1ccncc1S2	/	55*	7	7	/	19
Cc1ccccc1C(=O)Nc1c(C(=O)N2CCCC2)cnn1-c1ccccc1	12	10	3	-4	9	-8
COc1cccc(OC)c1C(=O)Nc1nc(-c2ccccc2)cs1	-8	6	-2	0	-15	20
N/C(=N\OC(=O)C(c1ccccc1)c1ccccc1)c1cccnc1	/	-4	3	4	-1	-1
O=C(Nc1ccccc1)C1COc2ccccc2O1 (stereo unspecified)	-9	80*	-2	10	10	-16
CCc1cccc(OCC(=O)Nc2ccc(C)c(S(=O)(=O)N3CCCCCC3)c2)c1	-75	50*	23	1	-2	39
O=C1[C@H](Oc2ccccc2)[C@@H](c2ccccc2)N1c1ccncc1	66*	65*	11	/	/	56*
COc1ccc(C(C)NCCC(c2ccc(OC(C)C)cc2)c2ccccc2OC)cc1 (stereo unspecified)	99*	-2	-11	-2	-2	-15
CCNC(=O)C[C@H]1CC[C@@H]2[C@H](COC[C@H](O)CN2C(=O)C2CC2)O1	-4	/	/	/	/	/
O=C(N=C1c2ccccc2CN1c1cccc(Cl)c1)c1cccnc1	-67	18	-9	15	38	-56
Cc1ccccc1NC(=O)c1ccc(NS(=O)(=O)c2cc(C(C)(C)C)cc(C)c2C)cc1	20	52*	-13	32	31	37
COc1cccc(OCCN2CCN(c3ncnc4c3cnn4-c3ccccc3)CC2)c1	/	57*	9	2	18	31
COC1(OC)C(/C=C/c2ccc(C)cc2)C(C#N)(C#N)C1(OC)OC (stereo unspecified)	/	27	3	52	55*	-20
COC(=O)/C(=C\C(=O)c1ccccc1)Nc1ccc(OC)cc1	-62	7	-8	24	51*	-16
Cc1cc(NC(=O)Nc2cc(C)nn2-c2ccccc2)n(-c2ccccc2)n1	/	-4	2	-6	5	-15
COc1ccc(OC)c(NC(=O)c2nc(S(=O)(=O)Cc3ccccc3)ncc2Cl)c1	16	76*	-1	-94*	-95	83*
Cc1ccc2ncccc2c1	0	1	-8	/	/	-7
COc1cccc(N/C=C/c2onc(C)c2[N+](=O)[O-])c1	-48	-14	-44	32	66*	-65
SMILES	LGR2 inh	TWEAK Fn14 block	EBV LMP1 NFkB	HSF1 inh	HSF1 activator	TROY signal inh
Cc1cc(C)n(-c2nc(N(c3ccccc3)c3ccccc3)nc(-n3nc(C)cc3C)n2)n1	/	106*	16	-8	4	10
Cc1ccc(-c2cc(C(=O)NCCCN3CCOCC3)no2)cc1	/	75*	8	-76*	-79	22
O=C(O)c1ccccc1C(=O)Nc1ccc(Oc2ccccc2)cc1	-4	58*	/	-25	-26	-9
CO[C@H]1CN(C)C(=O)c2cc(NC(=O)c3ccccc3)ccc2OC[C@H](C)N(C(=O)CN(C)C)C[C@H]1C	3	/	/	/	/	/
Cc1cccc(NC(=S)N2CCN(c3cc(C)ccc3C)CC2)c1	9	11	4	5	15	15
CC(=O)Nc1ccc2nc(C3CC3)n(Cc3ccc(Cl)cc3)c(=O)c2c1	-57	-52	-33	54	?	-56
CC(=O)c1ccc2c(c1)OCCOCCOCCOCCOCCO2	9	87*	/	-4	-20	-3
CCc1ccccc1N(CC(=O)NCc1ccco1)C(=O)CCC(=O)Nc1ccccn1	-1	10	-1	-70*	-77	-18
O=C1CC(c2ccco2)CC2=C1C=Nc1ccccc1N2 (stereo unspecified)	/	2	6	1	11	15
O=c1c2ccccc2[nH]c(=S)n1CCC1=CCCCC1	1	4	3	36	73*	-38
CCc1ccc(-c2cc(C(=O)Nn3cnnc3)c3ccccc3n2)cc1	8	59*	77*	-24	-33	-2
Cc1c(NS(=O)(=O)c2cccs2)cccc1-c1nc2cccnc2s1	-15	-3	-4	-4	18	-4
O=C(N/N=C/c1ccco1)C(O)C(O)C(=O)N/N=C/c1ccco1 (stereo unspecified)	5	-23	-11	-1	7	-7
Cc1ccc(NC(=O)c2ccc3c(c2)OCCO3)cc1	/	68*	22	7	34	26
COc1cc(C(=O)Nc2ccc3nc(N4CCN(C)CC4)cc(C)c3c2)cc(OC)c1OC	21	-28	-22	2	14	-10
Cc1c(S(=O)(=O)N2CCN(c3cccc(C(F)(F)F)c3)CC2)c(=O)n(C)c(=O)n1C	/	8	6	-3	0	5
C[C@@H]1CN([C@@H](C)CO)S(=O)(=O)c2ccc(C3=CCCC3)cc2O[C@@H]1CN(C)Cc1ccccc1F	8	/	/	/	/	/
C[C@H]1CN([C@@H](C)CO)C(=O)c2cccc(NS(=O)(=O)c3ccccc3)c2O[C@H]1CN(C)S(=O)(=O)c1ccc(Cl)cc1	-8	/	/	/	/	/
CO[C@H]1CN(C)C(=O)c2ccc(NC(=O)c3ccc(F)cc3)cc2OC[C@@H](C)N(C)C[C@@H]1C	4	/	/	/	/	/
COc1cccc(C(=O)Nc2ccc(C)cc2)c1	-8	-10	-5	21	32	-67
O=C(CN1C(=O)S/C(=C\C=C\c2ccccc2)C1=O)Nc1ccc(O)cc1	-46	2	-25	37	59*	-50
Cc1cc(C)nc(NC(=O)COc2cc(Cl)cc(Cl)c2)n1	/	1	4	-71*	-77	-10

Source: PubChem BioAssay
